The text below walks through data of PubChem BioAssay (Tox21).

Each structure is given as a SMILES string. “And” between values parts separate entries of the source, which are not always exact repeats. Equal values may be shown once. Results filed as inconclusive are left out. The source made the active and inactive calls. Unless noted, calls follow the shape of the dose curve; as a rule, active = well fitted curve in the direction sought with a large enough effect in the repeat runs; inconclusive = weak or mixed curves; inactive = no such curve, though single readings can be large; an effect the other way counts as inactive or inconclusive.

Test [1] deals with Thyrotropin-releasing hormone receptor (Homo sapiens) (UniProt P34981). The experiment in a line: qHTS assay to identify small molecule agonists of the thyrotropin-releasing hormone receptor (TRHR) signaling pathway (AID 1346891; calls by dose curve;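 also: HEK293 cells expressing TRHR with calcium dye readout; series mostly up to about 58 µM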). In outline:
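Overnight-plated (18 h, 37 °C, 5% CO2) TRHR-Hek293 cells; 2 h calcium dye at 37 °C; compound in DMSO; 3-min kinetic fluorescence read.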

Test [2] in a line: Human pregnane X receptor (PXR) small molecule agonists, qHTS cell viability counter screen (AID 1346977). Also: nearly all actives have a fitted effect of over 50% in size. In outline: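 After a 5hr pre-incubation, PXR-Luc HepG2 cells received compounds plus positive control in DMSO and were kept 24hr at 37C. Cell viability was quantified by fluorescence from CellTiter-Fluor added for the final hour.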
Test [3] is described as follows: Caspase-3/7 induction in HepG2 cells by small molecules, qHTS assay (AID 1346978). Also: nearly all actives have a fitted effect of over 15% in size. The gist of the method: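 Wild-type HepG2 cells, 2,000/well, settled 5 hr at 37 C and 5% CO2, then compound-treated for 17 hr; caspase-3/7 activity read by luminescent Caspase-Glo 3/7 after 30 min at room temperature.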
Test [4] can be described thus: Caspase-3/7 induction in CHO-K1 cells by small molecules, qHTS cell viability counter screen (AID 1346979). Also: nearly all actives have a fitted effect of over 35% in size. Also: potency is read from the fitted curve at half-maximal effect. In outline: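 Multiplexed with Caspase-Glo 3/7 in CHO-K1 cells, this counter screen added CellTiter-Fluor after 16hr of compound exposure and recorded fluorescence 1hr later.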
The nature of test [5]: Caspase-3/7 induction in CHO-K1 cells by small molecules, qHTS assay (AID 1346980). Also: nearly all actives have a fitted effect of over 15% in size. The gist of the method: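 Wild-type CHO-K1 cells exposed to compounds for 17hr at 37 C, 5% CO2. Caspase-3/7 activity then measured by Caspase-Glo 3/7 luminescence after 30min at room temperature.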
Test [6] is described as follows: Caspase-3/7 induction in HepG2 cells by small molecules, qHTS cell viability counter screen (AID 1346981). Also: series mostly up to about 92 µM; nearly all actives have a fitted effect of over 30% in size. In outline:
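Treatment of HepG2 cells with DMSO-delivered compounds ran 16 hr at 37 C following a 5-hr pre-incubation of 2,000 cells/well. CellTiter-Fluor fluorescence, read after 1 hr, served as the viability measure in a qHTS format.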

Test [7] addresses Nuclear receptor subfamily 1 group I member 2 (Homo sapiens) (UniProt O75469). The experiment in a line: Human pregnane X receptor (PXR) small molecule agonists, qHTS assay (AID 1346982). Also: nearly all actives have a fitted effect of over 35% in size. Also: potency is read from the fitted curve at half-maximal effect. The gist of the method: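 Stable HepG2 line reporting PXR-mediated CYP3A4 expression via luciferase. Treatment: 24 hr with compounds in DMSO at 37 C. Detection: ONE-Glo luminescence.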
In test [8] the target is Acetylcholinesterase (Homo sapiens) (UniProt P22303). As to the kind of experiment: Acetylcholinesterase (AChE) small molecule antagonists: colormetric cell-based qHTS assay (AID 1347395; calls by dose curve; also: nearly all actives have a fitted effect of over 30% in size). In outline:
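In this cell-based qHTS, attached SH-SY5Y cells were treated with test chemicals for 30 min, after which acetylthiocholine hydrolysis was followed by DTNB colour development over 90 min at 37 C.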

Test [9] shares this target. The experiment in a line: Acetylcholinesterase (AChE) small molecule antagonists: enzyme-based qHTS assay (AID 1347397; calls by dose curve; also: nearly all actives have a fitted effect of over 55% in size). To be noted: Potency: AChE enzyme activity inhibition. The gist of the method:
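Colorimetric DTNB read-out of thiocholine released from acetylthiocholine by recombinant human AChE (50 mU/mL as dispensed). Compounds were preincubated 30 min at RT before substrate/DTNB addition, with a 10 min RT reaction.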

Test [10] has the same target. The experiment in a line: Acetylcholinesterase (AChE) small molecule antagonists: fluorescence cell-based qHTS assay (AID 1347398; calls by dose curve; also: nearly all actives have a fitted effect of over 50% in size). To be noted: Potency: AChE activity. The gist of the method: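 SH-SY5Y, 2,000 cells/well, attached overnight; cmpd 30 min 37 C; acetylthiocholine/Thiolite Green cocktail 40 min RT; fluorescence Ex/Em 490/520 nm.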
Test [11] has the same target. As to the kind of experiment: Acetylcholinesterase (AChE) small molecule antagonists: enzyme-based qHTS assay with human liver microsomes (AID 1347399; calls by dose curve; also: nearly all actives have a fitted effect of over 60% in size). To be noted: Potency: qHTS inhibition. The gist of the method:
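Recombinant human AChE (50 mU/mL in the enzyme mix) and human liver microsomes (0.25 mg/mL final) were preincubated with compound and NADPH (0.25 mg/mL final) for 30 min at 37 C. Acetylthiocholine/DTNB was then added; thiocholine was read colorimetrically after 10 min at room temperature.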

Test [12] concerns the target Cytochrome P450 2C19 (Homo sapiens) (UniProt P33261). As to the kind of experiment: Cytochrome P450 Family 2 Subfamily C Member 19 (CYP2C19) small molecule antagonists: luciferase reporter qHTS assay (AID 1671197). Also: nearly all actives have a fitted effect of over 65% in size. Also: potency is read from the fitted curve at half-maximal effect. The gist of the method:
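First, compounds are pinned into enzyme-substrate mix and held 10 min at room temperature. Second, NADPH regeneration solution is added and plates incubate 1 h at 37C. Third, detection reagent is added and luminescence read after 20 min.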

Test [13] has as its target Cytochrome P450 2C9 (Homo sapiens) (UniProt P11712). As to the kind of experiment: Cytochrome P450 Family 2 Subfamily C Member 9 (CYP2C9) small molecule antagonists: luciferase reporter qHTS assay (AID 1671198). Also: nearly all actives have a fitted effect of over 50% in size. Also: potency is read from the fitted curve at half-maximal effect. In outline: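 P450-Glo proluciferin substrate with CYP2C9 enzyme; 10 min RT preincubation, then NADPH regeneration 1 h at 37C; luciferin detection reagent 20 min RT, luminescence in relative luminescence units.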

Test [14] addresses Cytochrome P450 3A4 (Homo sapiens) (UniProt P08684). As to the kind of experiment: Cytochrome P450 Family 3 Subfamily A Member 4 (CYP3A4) small molecule antagonists: luciferase reporter qHTS assay (AID 1671201). Also: nearly all actives have a fitted effect of over 50% in size. Also: potency is read from the fitted curve at half-maximal effect. The gist of the method: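 Room-temperature assay throughout: 10 min compound–enzyme/substrate preincubation, 1 h reaction after NADPH regeneration solution, 20 min detection. Luciferin formed from proluciferin substrate is quantified by luminescence.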

Test [15] has as its target Cytochrome P450 2D6 (Homo sapiens) (UniProt P10635). As to the kind of experiment: Cytochrome P450 Family 2 Subfamily D Member 6 (CYP2D6) small molecule antagonists: luciferase reporter qHTS assay (AID 1671196). Also: nearly all actives have a fitted effect of over 50% in size. Also: potency is read from the fitted curve at half-maximal effect. In outline:
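Chemicals tested for interference with CYP2D6 activity; proluciferin substrate, NADPH regeneration, 1 h at room temperature, luminescent detection.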

Test [16] has as its target Cytochrome P450 1A2 (Homo sapiens) (UniProt P05177). As to the kind of experiment: Cytochrome P450 Family 1 Subfamily A Member 2 (CYP1A2) small molecule antagonists: luciferase reporter qHTS assay (AID 1671199). Also: nearly all actives have a fitted effect of over 50% in size. Also: potency is read from the fitted curve at half-maximal effect. The gist of the method: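 Read-out is luminescence from luciferin detection reagent (20 min) proportional to CYP1A2 activity; compounds in DMSO preincubated 10 min with enzyme and proluciferin substrate, then NADPH regeneration solution, 1 h, room temperature.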

The target of test [17] is Voltage-gated inwardly rectifying potassium channel KCNH2 (Homo sapiens) (UniProt Q12809). As to the kind of experiment: Human Ether-a-go-go-Related Gene (hERG) channel small molecule antagonists: fluorescence cell-based qHTS assay (AID 1671200). In outline:
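Cell line hERG-U2OS; dye FluxOR II, 1 h RT dark; Tl+ stimulus; ex 480/em 540 nm, read each second for 2 min.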

Chain of Cytochrome P450 2C19 (Homo sapiens) (P33261 whole entry, looked up): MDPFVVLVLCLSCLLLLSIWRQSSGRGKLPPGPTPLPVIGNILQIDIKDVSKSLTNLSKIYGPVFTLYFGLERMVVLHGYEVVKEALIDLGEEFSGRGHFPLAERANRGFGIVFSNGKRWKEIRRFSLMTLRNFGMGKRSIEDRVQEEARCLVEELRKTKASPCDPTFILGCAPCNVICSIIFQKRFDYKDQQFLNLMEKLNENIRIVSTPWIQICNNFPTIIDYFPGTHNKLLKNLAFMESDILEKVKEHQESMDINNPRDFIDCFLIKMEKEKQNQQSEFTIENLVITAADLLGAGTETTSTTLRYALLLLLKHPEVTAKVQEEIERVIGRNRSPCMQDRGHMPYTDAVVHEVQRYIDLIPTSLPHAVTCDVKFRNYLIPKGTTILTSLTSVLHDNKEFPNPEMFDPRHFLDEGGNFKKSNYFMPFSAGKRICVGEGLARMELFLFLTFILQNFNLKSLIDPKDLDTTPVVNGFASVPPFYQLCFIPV
Chain of Cytochrome P450 3A4 (Homo sapiens) (P08684 whole entry, looked up): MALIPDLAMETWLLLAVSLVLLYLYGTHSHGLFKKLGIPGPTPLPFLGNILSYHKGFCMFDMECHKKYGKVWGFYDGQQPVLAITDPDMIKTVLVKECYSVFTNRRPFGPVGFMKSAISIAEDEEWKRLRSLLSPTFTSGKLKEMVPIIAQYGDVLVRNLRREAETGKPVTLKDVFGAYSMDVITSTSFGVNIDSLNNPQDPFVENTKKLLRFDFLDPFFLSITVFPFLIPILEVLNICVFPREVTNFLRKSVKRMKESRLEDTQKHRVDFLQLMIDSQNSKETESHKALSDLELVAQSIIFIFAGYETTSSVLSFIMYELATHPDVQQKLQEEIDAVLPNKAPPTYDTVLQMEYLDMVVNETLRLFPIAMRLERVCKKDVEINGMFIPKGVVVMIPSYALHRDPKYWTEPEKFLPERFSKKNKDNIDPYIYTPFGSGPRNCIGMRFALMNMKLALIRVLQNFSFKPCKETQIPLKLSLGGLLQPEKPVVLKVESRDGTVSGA
Chain of Thyrotropin-releasing hormone receptor (Homo sapiens) (P34981 whole entry, looked up): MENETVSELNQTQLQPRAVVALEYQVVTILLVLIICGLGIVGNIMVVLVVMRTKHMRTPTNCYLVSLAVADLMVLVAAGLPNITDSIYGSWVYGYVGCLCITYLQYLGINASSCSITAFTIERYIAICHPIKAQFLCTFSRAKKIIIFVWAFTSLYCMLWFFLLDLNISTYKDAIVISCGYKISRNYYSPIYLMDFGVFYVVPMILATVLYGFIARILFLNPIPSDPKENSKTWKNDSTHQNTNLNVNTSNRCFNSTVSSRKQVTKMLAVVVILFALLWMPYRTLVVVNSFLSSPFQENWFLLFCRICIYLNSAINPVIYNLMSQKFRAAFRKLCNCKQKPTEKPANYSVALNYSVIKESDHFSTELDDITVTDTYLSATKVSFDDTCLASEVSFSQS
Chain of Voltage-gated inwardly rectifying potassium channel KCNH2 (Homo sapiens) (Q12809 whole entry, looked up): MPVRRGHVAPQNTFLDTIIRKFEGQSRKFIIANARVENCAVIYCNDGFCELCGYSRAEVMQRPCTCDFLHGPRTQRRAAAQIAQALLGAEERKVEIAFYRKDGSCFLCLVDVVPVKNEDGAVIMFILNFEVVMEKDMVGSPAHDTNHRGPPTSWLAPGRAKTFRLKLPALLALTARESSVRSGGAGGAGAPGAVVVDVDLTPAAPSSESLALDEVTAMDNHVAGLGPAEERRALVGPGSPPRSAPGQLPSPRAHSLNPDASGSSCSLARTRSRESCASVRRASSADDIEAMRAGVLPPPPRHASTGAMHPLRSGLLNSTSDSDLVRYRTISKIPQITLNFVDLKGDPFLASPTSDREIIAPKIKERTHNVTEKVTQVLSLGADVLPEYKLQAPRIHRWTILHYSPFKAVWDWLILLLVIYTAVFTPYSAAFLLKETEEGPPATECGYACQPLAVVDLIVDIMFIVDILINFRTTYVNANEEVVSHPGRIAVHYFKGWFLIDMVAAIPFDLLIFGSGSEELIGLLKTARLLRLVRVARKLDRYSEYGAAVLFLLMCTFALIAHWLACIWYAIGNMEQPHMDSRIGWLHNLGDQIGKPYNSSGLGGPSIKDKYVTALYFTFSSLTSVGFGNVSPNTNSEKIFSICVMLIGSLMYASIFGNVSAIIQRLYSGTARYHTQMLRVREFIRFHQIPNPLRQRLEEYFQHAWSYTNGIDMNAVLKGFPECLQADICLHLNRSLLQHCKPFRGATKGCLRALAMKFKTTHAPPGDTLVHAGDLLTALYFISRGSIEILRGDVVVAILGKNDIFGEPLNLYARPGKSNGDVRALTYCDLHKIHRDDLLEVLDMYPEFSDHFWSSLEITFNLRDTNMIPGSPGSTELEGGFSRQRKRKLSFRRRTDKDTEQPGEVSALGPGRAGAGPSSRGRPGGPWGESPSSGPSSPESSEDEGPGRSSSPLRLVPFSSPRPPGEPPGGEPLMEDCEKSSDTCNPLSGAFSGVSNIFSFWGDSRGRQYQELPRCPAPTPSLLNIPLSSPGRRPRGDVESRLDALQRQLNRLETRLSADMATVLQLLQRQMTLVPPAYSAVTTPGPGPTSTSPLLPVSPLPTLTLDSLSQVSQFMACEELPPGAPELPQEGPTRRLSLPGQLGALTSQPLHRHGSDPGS
Chain of Nuclear receptor subfamily 1 group I member 2 (Homo sapiens) (O75469 whole entry, looked up): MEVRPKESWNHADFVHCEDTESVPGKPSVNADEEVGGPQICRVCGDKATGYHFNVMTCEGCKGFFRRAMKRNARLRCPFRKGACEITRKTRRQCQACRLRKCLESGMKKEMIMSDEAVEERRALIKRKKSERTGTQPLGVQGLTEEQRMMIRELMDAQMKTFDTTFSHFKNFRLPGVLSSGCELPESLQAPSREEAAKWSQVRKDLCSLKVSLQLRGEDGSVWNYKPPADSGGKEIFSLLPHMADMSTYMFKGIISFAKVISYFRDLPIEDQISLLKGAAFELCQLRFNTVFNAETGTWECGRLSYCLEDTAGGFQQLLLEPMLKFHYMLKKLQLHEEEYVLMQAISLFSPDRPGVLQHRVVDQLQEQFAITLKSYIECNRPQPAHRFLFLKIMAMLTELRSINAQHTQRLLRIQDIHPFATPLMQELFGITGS
Chain of Cytochrome P450 1A2 (Homo sapiens) (P05177 whole entry, looked up): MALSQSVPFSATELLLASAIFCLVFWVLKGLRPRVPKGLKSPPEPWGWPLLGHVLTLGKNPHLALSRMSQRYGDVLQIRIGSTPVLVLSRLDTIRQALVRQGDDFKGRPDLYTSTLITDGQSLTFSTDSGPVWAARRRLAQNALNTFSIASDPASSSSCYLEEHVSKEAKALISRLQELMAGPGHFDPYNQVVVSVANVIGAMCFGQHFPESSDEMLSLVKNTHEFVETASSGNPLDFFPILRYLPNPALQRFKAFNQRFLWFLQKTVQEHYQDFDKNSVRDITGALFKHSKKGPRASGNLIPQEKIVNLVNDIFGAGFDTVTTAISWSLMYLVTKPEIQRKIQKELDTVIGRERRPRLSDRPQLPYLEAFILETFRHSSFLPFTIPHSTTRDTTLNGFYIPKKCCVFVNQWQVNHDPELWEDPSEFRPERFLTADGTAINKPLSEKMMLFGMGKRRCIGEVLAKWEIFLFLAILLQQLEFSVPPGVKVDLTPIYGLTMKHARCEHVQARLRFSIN
Chain of Cytochrome P450 2C9 (Homo sapiens) (P11712 whole entry, looked up): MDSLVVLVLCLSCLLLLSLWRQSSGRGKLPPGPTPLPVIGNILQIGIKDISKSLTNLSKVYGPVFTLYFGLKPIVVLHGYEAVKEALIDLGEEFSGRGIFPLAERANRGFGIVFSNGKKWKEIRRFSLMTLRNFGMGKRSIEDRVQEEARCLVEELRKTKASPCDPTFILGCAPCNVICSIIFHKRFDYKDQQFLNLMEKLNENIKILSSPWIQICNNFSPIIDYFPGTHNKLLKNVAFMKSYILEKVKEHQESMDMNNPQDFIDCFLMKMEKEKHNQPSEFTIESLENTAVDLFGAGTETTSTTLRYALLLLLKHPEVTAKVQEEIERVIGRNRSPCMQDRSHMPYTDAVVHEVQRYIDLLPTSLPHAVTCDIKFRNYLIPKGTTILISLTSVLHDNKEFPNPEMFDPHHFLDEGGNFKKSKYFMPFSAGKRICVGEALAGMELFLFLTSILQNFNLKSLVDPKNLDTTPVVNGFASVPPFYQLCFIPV
Chain of Cytochrome P450 2D6 (Homo sapiens) (P10635 whole entry, looked up): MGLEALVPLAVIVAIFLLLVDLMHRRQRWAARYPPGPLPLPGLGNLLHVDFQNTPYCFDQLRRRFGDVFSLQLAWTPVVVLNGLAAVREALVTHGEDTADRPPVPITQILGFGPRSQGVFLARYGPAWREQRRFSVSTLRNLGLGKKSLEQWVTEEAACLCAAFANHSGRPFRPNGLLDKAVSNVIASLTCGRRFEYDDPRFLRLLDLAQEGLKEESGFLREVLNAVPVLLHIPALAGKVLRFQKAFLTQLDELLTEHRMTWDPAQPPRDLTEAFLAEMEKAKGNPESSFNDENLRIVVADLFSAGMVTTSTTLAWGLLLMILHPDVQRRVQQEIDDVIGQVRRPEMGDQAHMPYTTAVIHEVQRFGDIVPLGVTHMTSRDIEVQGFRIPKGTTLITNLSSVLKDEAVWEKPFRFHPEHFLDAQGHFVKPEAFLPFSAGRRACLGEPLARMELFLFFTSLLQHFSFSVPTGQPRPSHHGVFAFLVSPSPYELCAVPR

As for `BrCC(Br)C1CCC(Br)C(Br)C1` (configuration not stated), the Potency entry in test [1], in [2], in test [3], in [4], in test [5] and in test [6] was “inactive” in each case. Moreover, the Potency result in [8], in test [9], in test [10], in [11] and in [14] was “inactive” each time. Also, the Potency was 48.3 µM (active) in test [7], 11.2 µM (active) in [12] and 31.6 µM (active) in test [13].

`COc1cc(CC(C)N)cc2c1OCO2` (configuration not stated): the Potency entry in test [1], in test [2], in [3], in [4], in test [5] and in [6] was “inactive” each time. In addition, the Potency entry in test [7], in test [8], in [9], in test [10], in [12] and in test [13] was “inactive” each time. The Potency result in test [17] and in test [14] was “inactive” throughout. The Potency in [15] was 2.09 µM (active); in [16], 74.1 µM (active).

In the case of `O=C(CCl)c1ccc(Cl)cc1Cl`, the Potency entry in [1], in test [2], in [3], in test [6], in [8] and in test [9] was “inactive” in each case. Further, the Potency entry in test [10], in test [11], in test [17] and in [14] was “inactive” in each case. Further, the Potency in test [4] was 68.2 µM (active) and 26.6 µM (active); in test [7], 60.8 µM (active) and 29.8 µM (active); in test [15] it was 39.8 µM (active) and 38.9 µM (active); in test [12], 17.8 µM (active) and 9.77 µM (active); in test [13], 12.6 µM (active) and 17.4 µM (active); in [16] it was 35.4 µM (active) and 12.9 µM (active).

For the compound `NCCCNCCCN`, the Potency result in test [1], in test [2], in test [3], in [4] and in test [6] was “inactive” in each case.

`COc1cc(Cl)c(OC)cc1Cl`: the Potency result in test [1], in test [2], in test [3], in [4], in test [6] and in test [7] was “inactive” each time. The Potency result in test [8], in test [9], in test [10], in test [11], in test [15] and in [17] was “inactive” each time. Moreover, the Potency in [12] was 79.6 µM (active); in [13], 71 µM (active); in [16], 12.6 µM (active); in [14], 15.9 µM (active).

Consider `COc1nn(C(=O)NS(=O)(=O)c2ccccc2OC(F)(F)F)c(=O)n1C`, for which the Potency result in test [1], in test [2], in test [3], in test [4], in [6] and in test [7] was “inactive” in each case. The Potency result in test [8], in test [9], in test [10], in test [11], in test [15] and in test [12] was “inactive” in each case. Also, the Potency result in [16], in test [17] and in [14] was “inactive” each time. Besides, the Potency in test [13] is 32.5 µM (active).

`Cl/C=C\C[N+]12CN3CN(CN(C3)C1)C2`: the Potency entry in test [1], in test [2], in [3], in test [4], in test [5] and in test [6] was “inactive” each time. The Potency result in [7], in test [9], in test [10], in [11], in [12] and in test [13] was “inactive” throughout. For the same compound, the Potency result in test [16], in test [17] and in [14] was “inactive” throughout. Moreover, in test [15], the Potency was 71 µM (active).

As for `O=C(CBr)Nc1ccc(Cl)cc1C(=O)c1ccccc1F`, the Potency entry in test [1], in test [2], in test [3], in test [4], in [5] and in test [6] was “inactive” in each case. In addition, the Potency entry in test [8], in [9], in test [10], in [15] and in [14] was “inactive” each time. The figures for the Potency in test [12] and in [16] were 1.95 µM (active) and 13.8 µM (active), respectively.
